Holding throughout (conditions): mRNA level, 48 h; actives raise or lower the signal
Read-out in assay [1]: ABC Transporter (ABCC2), ABCC2 (gene 1244)
Briefly: LTEA_HepaRG_ABCC2: Life Technologies and Expression Analysis (LTEA) Assay for ABC Transporter (ABCC2) using HepaRG (AID 2283464). The method, boiled down: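 Endpoint is ABCC2 transcript level from qRT-PCR, normalized to three housekeeping genes and fitted bidirectionally relative to DMSO. Human HepaRG cells received test chemical for 48 h at up to 100 uM (8 points, half-log steps, 0.5% DMSO), duplicate wells.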

Read-out in assay [2]: Broad substrate specificity ATP-binding cassette transporter ABCG2 (Homo sapiens) (UniProt Q9UNQ0)
The experiment in a line: LTEA_HepaRG_ABCG2: Life Technologies and Expression Analysis (LTEA) Assay for ABC Transporter (ABCG2) using HepaRG (AID 2283465). The method, boiled down: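 HepaRG, 48 h exposure, 8-pt half-log series from 100 uM, 0.5% DMSO vehicle, duplicates. Readout: ABCG2 transcript by qRT-PCR (Fluidigm array), housekeeping-normalized; bidirectional curve fit relative to DMSO baseline.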

Read-out in assay [3]: ATP-citrate lyase (ACLY), ACLY (gene 47)
The experiment in a line: LTEA_HepaRG_ACLY: Life Technologies and Expression Analysis (LTEA) Assay for ATP-citrate lyase (ACLY) using HepaRG (AID 2283466). The method, boiled down:
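qRT-PCR readout of ACLY transcript after 48 h chemical treatment of HepaRG cells; expression normalized to three housekeeping genes. Eight-point half-log series, highest 100 uM, 0.5% DMSO vehicle. Gain or loss fitted against DMSO baseline.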

Read-out in assay [4]: Peroxisomal acyl-coenzyme A oxidase 1 (ACOX1) gene, ACOX1 (gene 51)
Briefly: LTEA_HepaRG_ACOX1: Life Technologies and Expression Analysis (LTEA) Assay for Peroxisomal acyl-coenzyme A oxidase 1 (ACOX1) gene using HepaRG (AID 2283467). The method, boiled down:
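HepaRG, 48 h chemical exposure, 8-pt half-log series from 100 uM top, 0.5% DMSO vehicle, duplicates. Readout: ACOX1 mRNA by Fluidigm qRT-PCR, housekeeping-normalized; bidirectional fit vs DMSO baseline.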

Read-out in assay [5]: Alkaline Phosphatase, Placental (ALPP) gene, ALPP (gene 250)
The experiment in a line: LTEA_HepaRG_ALPP: Life Technologies and Expression Analysis (LTEA) Assay for Alkaline Phosphatase, Placental (ALPP) gene using HepaRG (AID 2283468). The method, boiled down:
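ALPP transcript level, measured by qRT-PCR and normalized to three housekeeping genes (ACTB, GAPDH, POLR2A), after 48 h dosing of differentiated HepaRG in serum-free induction medium. Top concentration 100 uM with half-log dilutions (8 points, 0.5% DMSO, duplicates); bidirectional fitting relative to DMSO.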

Read-out in assay [6]: Bcl-2 (BAD) gene, BAD (gene 572)
The experiment in a line: LTEA_HepaRG_BAD: Life Technologies and Expression Analysis (LTEA) Assay for Bcl-2 (BAD) gene using HepaRG (AID 2283469). The procedure, abridged: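 HepaRG, 48 h exposure, 8-pt half-log curve from 100 uM in 0.5% DMSO, duplicates. Readout: TaqMan qRT-PCR for BAD mRNA, housekeeping-normalised (ACTB/GAPDH/POLR2A); gain or loss fitted against DMSO baseline.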

Read-out in assay [7]: Bcl-2 (BAX) gene, BAX (gene 581)
The experiment in a line: LTEA_HepaRG_BAX: Life Technologies and Expression Analysis (LTEA) Assay for Bcl-2 (BAX) gene using HepaRG (AID 2283470). The method, boiled down: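 qRT-PCR read-out of BAX mRNA, normalized to three housekeeping genes, after 48 h chemical exposure of human HepaRG cells in serum-free induction medium; eight-point half-log series, top 100 uM, 0.5% DMSO vehicle; bidirectional fit versus DMSO.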

Read-out in assay [8]: adenosine kinase (ADK) gene, ADK (gene 132)
Briefly: LTEA_HepaRG_ADK: Life Technologies and Expression Analysis (LTEA) Assay for adenosine kinase (ADK) gene using HepaRG (AID 2283471). The procedure, abridged:
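Following 48 h exposure of HepaRG cells in 0.5% DMSO (top concentration 100 uM, duplicate wells), ADK mRNA induction or suppression was measured by qRT-PCR, normalised to ACTB/GAPDH/POLR2A, and fitted bidirectionally relative to vehicle.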

Read-out in assay [9]: Alpha-fetoprotein (AFP) gene, AFP (gene 174)
Briefly: LTEA_HepaRG_AFP: Life Technologies and Expression Analysis (LTEA) Assay for Alpha-fetoprotein (AFP) gene using HepaRG (AID 2283472). The procedure, abridged:
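qRT-PCR (Fluidigm TaqMan) readout of AFP transcript, normalized to three housekeeping genes, fitted bidirectionally against 0.5% DMSO baseline. HepaRG cells received chemicals for 48 h in serum-free induction medium, top concentration 100 uM, half-log steps.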

Read-out in the next assay: BCL2L11 (gene 10018)
Briefly: LTEA_HepaRG_BCL2L11: Life Technologies and Expression Analysis (LTEA) Assay for Bcl-2 (BCL2L11) gene using HepaRG (AID 2283473). The procedure, abridged:
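BCL2L11 transcript levels are measured by Fluidigm qRT-PCR, normalized to three housekeeping genes. HepaRG cultures were plated 48 h, then treated 48 h with test chemical (top 100 uM, half-log, 0.5% DMSO vehicle); curves were fitted bidirectionally against DMSO.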

Read-out in assay [10]: Apolipoprotein A-V (APOA5) gene, APOA5 (gene 116519)
The experiment in a line: LTEA_HepaRG_APOA5: Life Technologies and Expression Analysis (LTEA) Assay for Apolipoprotein A-V (APOA5) gene using HepaRG (AID 2283474). The method, boiled down: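 APOA5 transcript levels were quantified by qRT-PCR, normalized to three housekeeping genes, after 48 h chemical treatment of HepaRG cells (8 points, 100 uM maximum, half-log steps, 0.5% DMSO). Curves fitted in both directions against vehicle.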

Read-out in assay [11]: Apoptosis regulator Bcl-2 (Homo sapiens) (UniProt P10415)
The experiment in a line: LTEA_HepaRG_BCL2: Life Technologies and Expression Analysis (LTEA) Assay for Bcl-2 gene using HepaRG (AID 2283475). The procedure, abridged:
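qRT-PCR read-out (Fluidigm TaqMan) of BCL2 transcript, normalised to three housekeeping genes, after 48 h chemical exposure of HepaRG cells; 8-point half-log series, top 100 uM, 0.5% DMSO vehicle. Gain or loss of signal fitted relative to DMSO baseline.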

Read-out in assay [12]: Bcl-2 (BID) gene, BID (gene 637)
The experiment in a line: LTEA_HepaRG_BID: Life Technologies and Expression Analysis (LTEA) Assay for Bcl-2 (BID) gene using HepaRG (AID 2283476). The procedure, abridged:
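HepaRG, 48 h exposure, 8-pt half-log series, top 100 uM, 0.5% DMSO vehicle, duplicates. Readout: BID mRNA by TaqMan qRT-PCR; housekeeping-normalized; bidirectional curve fit vs DMSO baseline.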

Read-out in a further assay: Caspase-3 (Homo sapiens) (UniProt P42574)
The experiment in a line: LTEA_HepaRG_CASP3: Life Technologies and Expression Analysis (LTEA) Assay for cysteine-aspartic acid protease (CASP3) using HepaRG (AID 2283477). The procedure, abridged: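 Expression of CASP3 was quantified by TaqMan qRT-PCR against three housekeeping genes (ACTB, GAPDH, POLR2A), bidirectionally versus 0.5% DMSO. HepaRG cultures received compounds in duplicate, top 100 uM with half-log steps, for 48 h in serum-free induction medium.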

Read-out in assay [13]: Cytochrome P450 (CYP24A1), CYP24A1 (gene 1591)
The experiment in a line: LTEA_HepaRG_CYP24A1: Life Technologies and Expression Analysis (LTEA) Assay for Cytochrome P450 (CYP24A1) using HepaRG (AID 2283478). The method, boiled down: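 mRNA of CYP24A1 quantified by TaqMan qRT-PCR (ACTB/GAPDH/POLR2A normalization) after 48 h chemical exposure of HepaRG cells, top concentration 100 uM, half-log steps, 0.5% DMSO vehicle, duplicates. Curves fitted bidirectionally against DMSO baseline.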

Read-out in assay [14]: Cytochrome P450 (CYP1A2), CYP1A2 (gene 1544)
Briefly: LTEA_HepaRG_CYP1A2: Life Technologies and Expression Analysis (LTEA) Assay for Cytochrome P450 (CYP1A2) using HepaRG (AID 2283479). The procedure, abridged: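 CYP1A2 transcript measured by TaqMan qRT-PCR against three housekeeping genes after 48-hour chemical exposure of HepaRG cells. Eight-point half-log series topping at 100 uM in 0.5% DMSO, duplicates; gain or loss fitted relative to vehicle.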

Read-out in assay [15]: cysteine-aspartic acid protease (CASP8), CASP8 (gene 841)
The experiment in a line: LTEA_HepaRG_CASP8: Life Technologies and Expression Analysis (LTEA) Assay for cysteine-aspartic acid protease (CASP8) using HepaRG (AID 2283480). The procedure, abridged: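 qRT-PCR readout of CASP8 mRNA, normalized to three housekeeping genes, after 48 h chemical exposure of HepaRG cells; 8-point half-log series, top 100 uM, 0.5% DMSO vehicle. Bidirectional curve fitting against DMSO baseline.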

Read-out in assay [16]: Cytochrome P450 2C19 (Homo sapiens) (UniProt P33261)
Briefly: LTEA_HepaRG_CYP2C19: Life Technologies and Expression Analysis (LTEA) Assay for CYP2C19 using HepaRG (AID 2283482). The method, boiled down: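 CYP2C19 transcript levels by qRT-PCR, normalized to three housekeeping genes, in HepaRG cells after 48 h chemical exposure. Eight-point half-log series topping at 100 uM, 0.5% DMSO vehicle. Increases and decreases both fitted against DMSO.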

Read-out in a further assay: CYP2C8 (gene 1558)
Briefly: LTEA_HepaRG_CYP2C8: Life Technologies and Expression Analysis (LTEA) Assay for CYP2C8 using HepaRG (AID 2283483). The procedure, abridged: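 HepaRG (human liver line), 48 h chemical exposure, 8-pt half-log series from 100 uM, 0.5% DMSO vehicle. Readout: CYP2C8 transcript by qRT-PCR, housekeeping-normalized. Bidirectional fit vs DMSO baseline.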

Read-out in assay [17]: Cytochrome P450 (CYP2B6), CYP2B6 (gene 1555)
The experiment in a line: LTEA_HepaRG_CYP2B6: Life Technologies and Expression Analysis (LTEA) Assay for Cytochrome P450 (CYP2B6) using HepaRG (AID 2283481). The procedure, abridged:
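CYP2B6 transcript level quantified by qRT-PCR against three housekeeping genes, fitted bidirectionally relative to DMSO. HepaRG cultures received chemicals for 48 h, 8-point half-log series from 100 uM in 0.5% DMSO, duplicate wells, serum-free induction medium.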

The source made the active and inactive calls. Rule for the calls: active = hit-call score of the fitted dose curve at least 0.9, where 1 is the maximum; inactive = score below 0.9.

Sequence of Caspase-3 (Homo sapiens) (P42574 whole entry, looked up): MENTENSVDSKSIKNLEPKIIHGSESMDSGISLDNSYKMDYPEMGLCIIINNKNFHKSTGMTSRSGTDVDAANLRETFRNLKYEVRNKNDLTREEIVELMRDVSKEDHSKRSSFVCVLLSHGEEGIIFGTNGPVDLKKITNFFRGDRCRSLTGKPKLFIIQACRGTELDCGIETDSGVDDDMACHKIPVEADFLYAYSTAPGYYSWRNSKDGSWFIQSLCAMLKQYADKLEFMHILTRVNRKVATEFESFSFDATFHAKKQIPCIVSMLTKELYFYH
Sequence of Broad substrate specificity ATP-binding cassette transporter ABCG2 (Homo sapiens) (Q9UNQ0 whole entry, looked up): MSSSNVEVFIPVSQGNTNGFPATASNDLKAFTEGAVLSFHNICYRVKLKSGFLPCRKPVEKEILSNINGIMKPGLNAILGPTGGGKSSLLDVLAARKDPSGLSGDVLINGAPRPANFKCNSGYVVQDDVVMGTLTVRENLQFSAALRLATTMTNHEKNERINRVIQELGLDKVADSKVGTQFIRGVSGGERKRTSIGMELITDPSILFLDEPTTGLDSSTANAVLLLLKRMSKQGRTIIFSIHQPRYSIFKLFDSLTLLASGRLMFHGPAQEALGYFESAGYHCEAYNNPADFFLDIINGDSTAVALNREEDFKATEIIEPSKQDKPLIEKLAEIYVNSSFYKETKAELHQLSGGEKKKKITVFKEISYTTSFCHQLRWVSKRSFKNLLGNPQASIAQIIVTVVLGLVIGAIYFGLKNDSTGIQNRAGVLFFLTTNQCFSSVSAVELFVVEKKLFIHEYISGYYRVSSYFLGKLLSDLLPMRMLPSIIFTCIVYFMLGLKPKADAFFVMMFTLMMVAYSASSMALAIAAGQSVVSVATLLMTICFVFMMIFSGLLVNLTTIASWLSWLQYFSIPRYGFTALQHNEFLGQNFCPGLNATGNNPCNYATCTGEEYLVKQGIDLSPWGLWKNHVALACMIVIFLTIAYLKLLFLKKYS
Sequence of Apoptosis regulator Bcl-2 (Homo sapiens) (P10415 whole entry, looked up): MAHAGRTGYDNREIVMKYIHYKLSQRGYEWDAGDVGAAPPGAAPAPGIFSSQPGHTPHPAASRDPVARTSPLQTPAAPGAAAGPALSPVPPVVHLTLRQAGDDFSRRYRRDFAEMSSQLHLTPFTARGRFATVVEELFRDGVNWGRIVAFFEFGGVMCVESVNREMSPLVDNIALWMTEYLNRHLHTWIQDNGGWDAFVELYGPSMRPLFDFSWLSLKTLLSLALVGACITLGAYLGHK
Sequence of Cytochrome P450 2C19 (Homo sapiens) (P33261 whole entry, looked up): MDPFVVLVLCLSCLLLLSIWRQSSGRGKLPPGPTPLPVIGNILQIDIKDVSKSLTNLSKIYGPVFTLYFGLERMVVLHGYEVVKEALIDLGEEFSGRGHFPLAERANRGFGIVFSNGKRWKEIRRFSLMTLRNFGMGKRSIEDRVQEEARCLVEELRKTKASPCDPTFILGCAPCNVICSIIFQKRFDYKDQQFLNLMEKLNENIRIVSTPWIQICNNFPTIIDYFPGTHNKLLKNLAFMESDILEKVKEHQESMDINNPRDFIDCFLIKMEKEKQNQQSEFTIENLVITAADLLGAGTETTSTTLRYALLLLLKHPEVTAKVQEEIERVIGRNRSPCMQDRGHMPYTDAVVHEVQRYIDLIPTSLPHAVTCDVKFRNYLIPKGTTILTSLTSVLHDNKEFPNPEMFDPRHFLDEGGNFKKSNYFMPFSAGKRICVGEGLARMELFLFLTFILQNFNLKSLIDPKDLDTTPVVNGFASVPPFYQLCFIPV

With `O=[N+]([O-])C(Br)(CO)CO`, the molecule was called inactive in [1], in [2], in assay [3], in assay [4], in [5] and in assay [6]. Further, the result (in [7]; in [8]; in [9]; with BCL2L11 (gene 10018); in assay [10]; in [11]) was inactive. Moreover, the result (in assay [12]; in the assay with Caspase-3 (Homo sapiens); in [13]; in assay [14]; in [15]; in [16]) was inactive. In the assay with CYP2C8 (gene 1558), the outcome was inactive.

`[As]#[In]`: the molecule was called inactive in assay [1], in assay [2], in [3], in [4], in assay [5] and in assay [6]. Also, the call (in assay [7]; in [8]; in assay [9]; with BCL2L11 (gene 10018); in [10]; in assay [11]) was inactive. The call (in assay [12]; in the assay with Caspase-3 (Homo sapiens); in [13]; in [14]; in assay [15]; in assay [16]) was inactive. In the assay with CYP2C8 (gene 1558), the call was inactive.

Turning to `CCCCOC(=O)c1ccccc1C(=O)OCc1ccccc1`, the result in assay [1], in [2], in assay [3], in [4], in [5] and in assay [6] was inactive. For the same molecule, the result (in [7]; in [8]; in assay [9]; in the assay with BCL2L11 (gene 10018); in assay [10]; in assay [11]) was inactive. For the same molecule, the molecule was classed as inactive (in assay [12]; with Caspase-3 (Homo sapiens); in [13]; in assay [15]; in [17]; in assay [16]). Also, the call in the assay with CYP2C8 (gene 1558) was inactive. Also, the AC50 in assay [14] was 15.5 µM (active).

Source of the values: PubChem BioAssay (EPA / NIEHS).
